Each molecule was assayed against Calmodulin-1 (Homo sapiens) (UniProt P0DP23) (assay: small molecules binding Ca-loaded calmodulin-1 – biochemical, small-molecule microarray, Cy5-labelled CALM1, plus calcium, artefact control for SMM control-protein annotation, profiling panel (AID 1112;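 note: score merges spot fluorescence with signal to noise from triplicate slides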)). Conditions: Cy5-CALM1 binding fluorescence, higher = more signal.

| Compound | composite z-score |
| --- | --- |
| CC(C)(C)OC(=O)CC[C@]1(C(=O)N2CCOCC2)N=C(c2ccc(OCCCO)cc2)O[C@H]1c1ccccc1CN=[N+]=[N-] | 0.15 |
| CC(c1ccccc1)C(O)C1C=CC2C(=O)N(c3ccccc3)C(=O)C2N1Nc1ccc(C#N)cc1 (stereo not given) | 0.253 |
| COc1ccc(CCNC(=O)[C@@]2(Sc3ccc(C)cc3)CC(=O)N(Cc3cc(C(F)(F)F)cc(C(F)(F)F)c3)[C@@H]2c2ccc(CO)cc2)cc1 | -0.0998 |
| CCOC(=O)C[C@H]1[C@H](OC(=O)c2cc3ccccc3oc2=O)[C@@H](NC(=O)C2CCCCC2)c2cc(OCCCO)ccc2N1C(=O)Cc1ccc(OC)cc1 | -0.182 |
| CC1CC/C=C\[C@H]2OC34C=CCN(CCN5CCOCC5)C(=O)[C@H]3N(CCCCCCO)C(=O)[C@@H]4C2C(=O)O1 (stereo not given in full) | -0.42 |
| CCOC(=O)C1=CC[C@@H](c2ccc(F)cc2)N(S(=O)(=O)c2ccc(C)cc2)[C@H]1c1ccc([N+](=O)[O-])cc1 | -0.171 |
| COC(=O)[C@@]1(Cc2ccc(OC)cc2)[C@@H]2[C@@H](CC(=O)[C@H]2CC(=O)C(=O)N2CCCC2)CN1C(=O)c1ccccc1 | 1.02 |
| C=CCNC(=O)[C@H]1[C@@H]2C(=O)O[C@@H](c3ccccc3)[C@@H](c3ccccc3)N2[C@@H](c2ccc(O)cc2)[C@]12C(=O)Nc1ccc(C#CC3=CCCCC3)cc12 | 0.571 |
| COC(=O)Cn1c(C(=O)N(C)C)cc2c1C[C@H]1CN(C(=O)c3ccccc3)[C@@](Cc3ccc(OC)cc3)(C(=O)OC)[C@@H]21 | -0.39 |
| O=C1O[C@@H](c2ccccc2)[C@@H](c2ccccc2)N2[C@@H](c3ccc(O)cc3)[C@]3(C(=O)Nc4ccc(C#CC5=CCCCC5)cc43)[C@@H](C(=O)N3CCCCCCC3)[C@H]12 | 0.485 |
| CC(C)C[C@H]1NC(=O)[C@@]23C(=O)N[C@@H](Cc4ccccc4)C2[C@H](C)[C@@]2(C)O[C@H]2C3/C=C/C/C=C\CNC(=O)[C@@H]2CCCN2C1=O (stereo not given in full) | -0.576 |
| C#CCN(C/C=C/c1ccccc1)[C@H](CO[Si](C)(C)C(C)(C)C)c1ccccc1 | -1.03 |
| COC(=O)C1(CC(C)C)C=C2C(=C(C(C)C)C(=O)C2C)CN1 (stereo not given) | 1.07 |
| CC=CC(O)C1C=CC2C(=O)N(C)C(=O)C2N1NC(=O)OC(C)(C)C (stereo not given) | -0.516 |
| COc1cc2c(cc1O)C(C1CC1)N(Cc1ccc([N+](=O)[O-])o1)CC2 (stereo not given) | 1.21 |
| CC(C)C[C@H]1NC(=O)[C@@H](C)NC(=O)[C@@]23C(=O)N[C@@H](Cc4ccccc4)C2[C@H](C)[C@@]2(C)O[C@H]2C3/C=C/C/C=C\CNC1=O (stereo not given in full) | -1.09 |
| COCCOC(=O)N1C(=O)[C@@]2(c3cc(C#Cc4ccc(OC)cc4)ccc31)[C@H](C(=O)N1CCCCCCC1)[C@H]1C(=O)O[C@H](c3ccccc3)[C@H](c3ccccc3)N1[C@@H]2c1ccccc1OCCO | 1.49 |
| CCCCN1CC=CC23O[C@@H]4C=CCOC(=O)[C@@H]4[C@H]2C(=O)N(C(CO)C(C)C)[C@@H]3C1=O (stereo not given in full) | -0.828 |

| Compound | composite z-score |
| --- | --- |
| C[C@H]1NC(=O)C([C@@H](C)OCc2ccccc2)NC(=O)[C@@]23C(=O)N[C@@H](Cc4ccccc4)C2[C@H](C)[C@@]2(C)O[C@H]2C3/C=C/C/C=C\CNC1=O (stereo not given in full) | -0.854 |
| C=CCC(OC(C)=O)[C@@H]1[C@@H](N(Cc2cc3ccccc3o2)C(=O)c2cccc3ccccc23)c2cc(OCCCO)ccc2N1C(=O)c1ccc2ccccc2c1 (stereo not given in full) | 0.63 |
| NC(=O)NCC#Cc1ccc2c(c1)[C@]1(C(=O)N2)[C@H](C(=O)N2CCCCCCC2)[C@H]2C(=O)O[C@H](c3ccccc3)[C@H](c3ccccc3)N2[C@@H]1c1ccc(O)cc1 | 0.509 |
| [N-]=[N+]=NCc1ccccc1[C@H]1OC(c2ccc(OCCCO)cc2)=N[C@@]1(Cc1ccccc1)C(=O)N1CCOCC1 | 0.779 |
| CC(C)=CCN(C(=O)C#Cc1ccccc1)[C@H](CO)c1ccccc1 | -0.56 |
| CCCC=C(CCC)[C@@H](NC(=O)c1ccco1)c1ccc(C(=O)OC)cc1 | 1.27 |
| CN(C)CCCCNC(=O)[C@H]1C[C@H]2C(=O)NCC(=O)N2[C@H]1c1cccc(OCCO)c1 | 0.706 |
| N#Cc1ccc(C(O)C2C=CC3C(=O)NC(=O)C3N2Nc2ccccn2)cc1 (stereo not given) | -0.272 |
| C=CCC(OC(C)=O)[C@@H]1[C@@H](N(Cc2ccc(-c3cccc(C(F)(F)F)c3)o2)C(=O)Cc2ccc(F)cc2)c2cc(OCCCO)ccc2N1C(=O)c1ccc2ccccc2c1 (stereo not given in full) | -0.214 |
| COCCOC(=O)N1C(=O)[C@@]2(c3cc(C#CC4(O)CCCCCC4)ccc31)[C@H](c1ccc(OCCO)cc1)N1[C@H](c3ccccc3)[C@H](c3ccccc3)OC(=O)[C@H]1[C@@H]2C(=O)N1CCCCCCC1 | 1.45 |
| CO[C@H]1O[C@H](CO)[C@@H](OC(=O)Nc2ccc(C(F)(F)F)cc2)[C@H](OC(=O)Nc2ccccc2-c2ccccc2)[C@@H]1OC(=O)Nc1ccccc1-c1ccccc1 | 0.383 |
| COCCOC(=O)N1C(=O)[C@@]2(c3cc(C#CCC(C(=O)OC)C(=O)OC)ccc31)[C@H](C(N)=O)[C@H]1C(=O)O[C@H](c3ccccc3)[C@H](c3ccccc3)N1[C@@H]2c1ccc(OCCO)cc1 | -0.27 |
| CCCCNC(=O)c1ccc(C#C[Si](C)(C)C)c(OC(C)=O)c1 | -0.834 |
| COCCOC(=O)N1C(=O)[C@@]2(c3cc(C#Cc4ccc(OC)cc4)ccc31)[C@H](C(=O)Nc1nc3ccccc3s1)[C@H]1C(=O)O[C@H](c3ccccc3)[C@H](c3ccccc3)N1[C@@H]2c1ccccc1OCCO | 0.747 |
| COC(=O)[C@@]1(Cc2ccc(F)cc2)[C@H]2c3cc(C(=O)N4CCCC4)n(CCO)c3C[C@H]2CN1C(=O)c1ccccc1 | 0.723 |
| CCC[C@@H]1C=C(C(=O)OCC)[C@H](c2ccccc2)N1S(=O)(=O)c1ccc(C)cc1 | 0.409 |
| COCCOC(=O)N1C(=O)[C@@]2(c3ccccc31)[C@H](C(N)=O)[C@H]1C(=O)O[C@H](c3ccccc3)[C@H](c3ccccc3)N1[C@@H]2c1ccc(OCCO)cc1 | -0.183 |

Reference: PubChem BioAssay
